Bioassay records (PubChem BioAssay)
Compounds with a hit are over-represented: about 18% of the library has one in this group of screens.
Gal4-VP16 FLuc = counter-screen for ROR gamma inhibitors: Gal4-VP16 reporter. AID 2546. Potency, µM (series often up to 53.6 µM), most hits filed as inhibitors. Drosophila S2 Gal4-VP16 UAS-luciferase, luminescence, 20 h. 3.5% of 310,000 active;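 note: Gal4-VP16 expression switched on by copper sulfate through the metallothionein promoter; nearly all actives have a fitted effect of over 50% in size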
RORgamma inh = blocks mouse ROR gamma transcriptional activity | P51450 | Drosophila S2 Gal4-RORgamma UAS-luciferase reporter, 20 h | Potency, µM (highest dose often 53.6 µM), actives largely listed as inhibitors | 5.4% of 310,000 active; note: nearly all actives have a fitted effect of over 60% in size
Target sequence (P51450 whole entry, looked up, the tested form may be a part): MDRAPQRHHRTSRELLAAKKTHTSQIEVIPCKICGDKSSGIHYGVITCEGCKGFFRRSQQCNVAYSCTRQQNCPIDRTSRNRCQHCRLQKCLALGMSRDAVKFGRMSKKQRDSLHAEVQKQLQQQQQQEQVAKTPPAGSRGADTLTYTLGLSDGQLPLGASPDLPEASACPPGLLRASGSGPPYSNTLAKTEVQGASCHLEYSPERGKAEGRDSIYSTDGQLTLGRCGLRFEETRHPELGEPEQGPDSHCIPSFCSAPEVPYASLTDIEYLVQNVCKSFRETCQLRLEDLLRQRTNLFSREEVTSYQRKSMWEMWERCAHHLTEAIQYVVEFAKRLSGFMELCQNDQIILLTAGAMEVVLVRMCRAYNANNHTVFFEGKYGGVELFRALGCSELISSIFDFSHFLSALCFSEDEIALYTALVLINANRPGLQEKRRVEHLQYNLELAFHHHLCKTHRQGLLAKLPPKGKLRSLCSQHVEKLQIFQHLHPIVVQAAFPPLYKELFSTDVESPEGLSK
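Schneider cells (Drosophila), stable Gal4 DBD–ROR gamma + UAS-luc; 1 hr cmpd preincubation; Cu2+ induction 700 uM final; 20 hr ambient; luminescence.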
TDP1 cell noCPT = qHTS for Inhibitors of human tyrosyl-DNA phosphodiesterase 1 (TDP1): qHTS in cells in absence of CPT | DT40 Tdp1-/- hTDP1 cells, no CPT, ATP luminescence, 48 h | Potency, µM (highest dose often 46.2 µM), most hits filed as inhibitors | 15% of 420,000 active; note: nearly all actives have a fitted effect of over 55% in size
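No-CPT arm: Tdp1-/-;hTDP1 DT40 cells (400/well) plus compounds, incubated ≥48 hr at 37 °C. Readout CellTiter-Glo luminescence.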
IL1B secr inh = inflammasome signaling inhibition, IL-1 beta readout | THP-1 LPS/ATP IL-1B secretion, AlphaLISA, 16 h; active compounds read low | activity change, % at 57.5 µM | AID 743279 | 4.7% of 360,000 active; in the data active = activity change below about -50%; inconclusive = mostly about -30% to -49%
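THP-1 cells pretreated 1 hr with compounds (up to 57.5 uM final), then stimulated with LPS (250 ng/mL final) plus ATP (1.25 mM final); secreted IL-1B measured by AlphaLISA after 16 hr, decreased signal indicating inhibition.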
LDHA block = inhibitors of human lactate dehydrogenase A. P00338. purified LDHA, NADH/diaphorase-resazurin fluorescence; active compounds read low. activity change, % (values are at about 110 or 230 µM). 0.15% of 480,000 active; in the data active = activity change below about -30%; inconclusive = mostly about -25% to -30%
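LDH5 2 nM; NADH 0.06 mM, pyruvate 0.2 mM; 200 mM Tris pH 7.4, EDTA, Tween-20; 5 min RT. Detection: diaphorase 0.133 mg/mL + resazurin 37 µM, fluorescence ex540/em590 at 0 and 20 min; normalized to enzyme-free and DMSO wells.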
TDP1 cell CPT = DT40-hTDP1 cell growth loss with CPT; chicken DT40 Tdp1-/-;hTDP1 cells + 20 nM CPT, ATP luminescence, 48 h; Potency, µM (series often up to 46.2 µM), hits mostly inhibitors; 12% of 420,000 active; note: nearly all actives have a fitted effect of over 55% in size
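Chicken DT40 Tdp1-/- cells complemented with human TDP1, 400 cells/well, exposed to compounds plus 20 nM camptothecin for at least 48 h at 37 C; viability read as ATP content by CellTiter-Glo luminescence.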
Each line names hits and unclear results; the compound was inactive in the other large screens. Unless noted, calls come from the whole dose curve; as a rule, active = well fitted curve in the direction sought with a large enough effect; inconclusive = small, poorly fitted or top-dose-only effect, or another doubt; inactive = no such curve, though single readings can be large; an effect the other way counts as inactive or inconclusive.

COc1ccccc1NC(c1cccnc1)c1ccc2cccnc2c1O (stereo not drawn)	Gal4-VP16 FLuc inconclusive, RORgamma inh 11.2µM, TDP1 cell noCPT inconclusive, TDP1 cell CPT inconclusive
O=C(NCc1cccs1)Nc1cccc(Cl)c1	none (no result: Gal4-VP16 FLuc, RORgamma inh)
Cc1ccc(/C=C2/NC(=O)N(Cc3ccc(Br)cc3)C2=O)o1	Gal4-VP16 FLuc inconclusive, RORgamma inh inconclusive, TDP1 cell noCPT inconclusive, TDP1 cell CPT inconclusive
Cc1cccc(C)c1OC(=O)c1ccc(C#N)cc1	none (no result: Gal4-VP16 FLuc, RORgamma inh, TDP1 cell noCPT, IL1B secr inh, TDP1 cell CPT)
O=C1C2=C(Nc3ccccc3SC2c2c(F)cccc2Cl)c2ccccc21 (stereo not drawn)	TDP1 cell noCPT inconclusive, TDP1 cell CPT 15µM (no result: Gal4-VP16 FLuc, RORgamma inh, IL1B secr inh)
C=CCn1c(C)cc(C(=O)COc2ccc(N(C)S(=O)(=O)c3ccc(NC(C)=O)cc3)cc2)c1C	TDP1 cell noCPT 5.8µM, TDP1 cell CPT 9.2µM (no result: Gal4-VP16 FLuc, RORgamma inh)
Cc1cc(C)n(-c2nc3ccccc3s2)n1	none
Cn1c(=O)c2c(SCC(=O)Nc3ccccc3F)nc(-c3ccccc3F)nc2n(C)c1=O	TDP1 cell noCPT 15µM, TDP1 cell CPT inconclusive
Cc1ccccc1-c1cc(NCc2ccccc2)ncn1	TDP1 cell noCPT 21µM, TDP1 cell CPT 15µM (no result: IL1B secr inh, LDHA block)
CC(=O)NC(=S)NNC(=O)c1ccc(-c2ccccc2)cc1	none (no result: Gal4-VP16 FLuc, RORgamma inh, TDP1 cell noCPT, IL1B secr inh, TDP1 cell CPT)
CCOC(=O)c1c(NC(C)=O)sc2c(O)c(CN3CCN(CC)CC3)ccc12	IL1B secr inh -62.7, TDP1 cell CPT inconclusive
CCc1ccc(C(=O)Nc2ccc(C(N)=O)cc2)cc1S(=O)(=O)N1CCOCC1	none (no result: Gal4-VP16 FLuc, RORgamma inh, TDP1 cell noCPT, IL1B secr inh, TDP1 cell CPT)
Cc1ccc2cc(C(c3nnnn3Cc3ccccc3)N3CCN(c4ccccc4)CC3)c(=O)[nH]c2c1 (stereo not drawn)	TDP1 cell noCPT inconclusive, TDP1 cell CPT 13µM
CCOc1ccc2[nH]c3c(NCCc4ccc(OC)c(OC)c4)ncnc3c2c1	TDP1 cell noCPT 2.9µM, IL1B secr inh -96, TDP1 cell CPT 4.1µM
Cc1ccc(NC(=O)/C(C#N)=C\c2ccc(OC(F)F)cc2)c(C)c1	none (no result: Gal4-VP16 FLuc, RORgamma inh, TDP1 cell noCPT, IL1B secr inh, TDP1 cell CPT)
COc1ccc(OC)c(NC(=O)[C@H](Cc2ccccc2)N2Cc3ccccc3C2=O)c1	TDP1 cell noCPT inconclusive, TDP1 cell CPT inconclusive (no result: Gal4-VP16 FLuc, RORgamma inh, IL1B secr inh)
CN(C(=O)C1CCCCC1)C1(c2ccccc2Cl)CCCCC1=O (stereo not drawn)	none (no result: Gal4-VP16 FLuc, RORgamma inh, TDP1 cell noCPT, IL1B secr inh, TDP1 cell CPT)
Cc1ccccc1NS(=O)(=O)c1cc(C(=O)NCc2ccco2)ccc1C	none
Cc1ccc(NC(=O)CSc2ncnc3ccccc23)cc1S(=O)(=O)N1CCOCC1	TDP1 cell noCPT 14.6µM, IL1B secr inh -100.3, TDP1 cell CPT inconclusive
Cc1cc(-c2ccc(S(=O)(=O)N3CCN(c4ccccc4)CC3)s2)n[nH]1	none (no result: Gal4-VP16 FLuc, RORgamma inh, TDP1 cell noCPT, IL1B secr inh, TDP1 cell CPT)
CCOc1ccc(S(=O)(=O)N2CCN(C(=S)NCc3ccccc3)CC2)cc1	TDP1 cell noCPT inconclusive, TDP1 cell CPT 21µM
CC1(C)Cc2c(sc3c2c(=O)n(CCCO)c(=O)n3CC(=O)c2ccccc2)CO1	none (no result: Gal4-VP16 FLuc, RORgamma inh, TDP1 cell noCPT, IL1B secr inh, TDP1 cell CPT)
CN(Cc1ccccc1)C(=O)c1ccc(NC(=O)Cc2ccc(NC(=O)C3CCCN(C(=O)CCc4ccccc4)C3)cc2)cc1 (stereo not drawn)	TDP1 cell noCPT 14.6µM, TDP1 cell CPT 10.3µM (no result: Gal4-VP16 FLuc, RORgamma inh)
C=C1NN(CC#N)C(=O)N1c1ccc(OCc2ccccc2)cc1	TDP1 cell noCPT inconclusive (no result: Gal4-VP16 FLuc, RORgamma inh, IL1B secr inh)
N#Cc1ccc(/C=C/C(=O)N2CCC(c3nc4ccccc4o3)CC2)cc1	none (no result: Gal4-VP16 FLuc, RORgamma inh, TDP1 cell noCPT, IL1B secr inh, TDP1 cell CPT)
COc1ccccc1C(=O)CC1(O)C(=O)N(Cc2ccccc2)c2ccc(Br)cc21 (stereo not drawn)	none (no result: Gal4-VP16 FLuc, RORgamma inh, TDP1 cell noCPT, IL1B secr inh, TDP1 cell CPT)
Cc1ccc(-c2cc(C(=O)N3CCCCC3)c3ccccc3n2)cc1C	Gal4-VP16 FLuc inconclusive, TDP1 cell noCPT 23µM, TDP1 cell CPT 16µM
